A short description of test [1]: Nuclear factor erythroid 2-related factor 2/antioxidant responsive element (Nrf2/ARE) small molecule agonists: qHTS cell viability counter screen in human keratinocytes (AID 1919968; active = well fitted curve in the direction sought with a large enough effect in the repeat runs; an effect the other way counts as inactive or inconclusive; also: nearly all actives have a fitted effect of over 55% in size; also: potency is read from the fitted curve at half-maximal effect). In a few lines:
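After a 5 h attachment period, ARE-reporter keratinocytes were dosed with compounds in DMSO and then cultured 23 h at 37 C. Cell viability came from CellTiter-Fluor signal read after a further 1 h.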
(In general: In qHTS, concentration-response curves come from the screen itself.)

Test [2] in a line: Nuclear factor erythroid 2-related factor 2/antioxidant responsive element (Nrf2/ARE) small molecule agonists: luciferase reporter gene qHTS assay in human keratinocytes (AID 1919969). Also: nearly all actives have a fitted effect of over 35% in size. Also: potency is read from the fitted curve at half-maximal effect. A general note: Reporter assays use an easily measured gene product as a stand-in for the process of interest.
The target in test [3] is Gonadotropin-releasing hormone receptor (Homo sapiens) (UniProt P30968). The test can be described thus: Human gonadotropin-releasing hormone receptor (GnRHR) small molecule agonists, calcium flux assay in GnRHR-HEK293 cells (AID 1920063). Also: nearly all actives have a fitted effect of over 35% in size. The method, boiled down:
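We seeded human GnRHR-expressing HEK293 cells for 18 hours, loaded them with calcium dye for an hour at 37 C, added test compounds, and recorded fluorescence intensity kinetically for three minutes.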

Test [4] has as its target KiSS-1 receptor (Homo sapiens) (UniProt Q969F8). In words: Human kisspeptin (KISS1R) small molecule agonists, calcium flux assay in KISS1R-HEK293 cells (AID 1920064; active = well fitted curve in the direction sought with a large enough effect in the repeat runs; an effect the other way counts as inactive or inconclusive). The method, boiled down: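 Kinetic calcium assay, 1 s sampling over 3 min at Ex/Em 480/540, in HEK293 cells engineered with human KISS1R; compounds delivered in DMSO after 1 h dye loading.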
In general terms: A change in cytosolic calcium serves as a functional read-out for many receptors and channels.

A short description of test [5]: G protein-coupled receptor (GPCR) small molecule agonists, calcium flux assay: HEK293 wild type cell line counter screen (AID 1920065). The method, boiled down: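 Calcium-sensitive dye, loaded 1 h at 37 C into cells cultured 18 h, reports compound-evoked calcium release as fluorescence (Ex/Em 480/540), measured over 3 min. Agonist mode; 15-point titrations, triplicate.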

A short description of test [6]: p53 small molecule agonists, cell-based qHTS assay with human liver microsomes (AID 1963577). The method, boiled down:
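p53RE-bla cells, 4,000/well, compound added after 5 h, with human liver microsomes 0.5 mg/mL and NADPH 0.5 mg/mL final; 16 h at 37 C, then LiveBLAzer 2 h RT, fluorescence.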

Test [7] in a line: p53 small molecule agonists, cell-based qHTS assay with rat liver microsomes (AID 1963578). In a few lines: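 p53RE-bla cells, 4,000/well, pre-incubated 5 h, then given compounds plus rat liver microsomes (0.5 mg/mL final) and NADPH (0.5 mg/mL final). Incubation 16 h at 37 C; beta-lactamase reporter read by LiveBLAzer fluorescence after 2 h at room temperature.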
Test [8] can be described thus: p53 small molecule agonists, cell-based qHTS assay with rat liver microsomes: qHTS cell viability counter screen (AID 1963580). Also: nearly all actives have a fitted effect of over 45% in size. Also: potency is read from the fitted curve at half-maximal effect. In a few lines:
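p53RE-bla HCT-116 cells were exposed 16 h at 37 C to compounds with rat liver microsomes (0.5 mg/mL) and NADPH (0.5 mg/mL). Viability was measured in the same wells as ATP content by CellTiter-Glo luminescence.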

Test [9] is described as follows: p53 small molecule agonists, cell-based qHTS assay: qHTS cell viability counter screen (AID 1963581). Also: nearly all actives have a fitted effect of over 45% in size. Also: potency is read from the fitted curve at half-maximal effect. The method, boiled down: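 Following 5 h attachment, HCT-116 p53RE-bla cells took up compound for 16 h at 37 C; the reporter was read with B/G FRET substrate (2 h RT), and viability then via CellTiter-Glo ATP luminescence.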
A short description of test [10]: p53 small molecule agonists, cell-based qHTS assay (AID 1963582; active = well fitted activation curve with a large enough effect in the signal ratio in the repeat runs, not every such curve was filed as active; the % refers to the signal ratio). The method, boiled down:
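In this cell-based concentration-response screen, a p53 response element drives beta-lactamase; cells received DMSO-borne compounds after 5 h culture and were incubated a further 16 h before FRET substrate development.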

Test [11] concerns the target 5-hydroxytryptamine receptor 2A (Homo sapiens) (UniProt P28223). The test can be described thus: 5-hydroxytryptamine receptor 2A (HTR2A) small molecule agonists, cell-based qHTS assay (AID 1963587). Also: nearly all actives have a fitted effect of over 30% in size. Also: potency is read from the fitted curve at half-maximal effect. In a few lines: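 CHO cells stably expressing human HTR2A, plated 18 h, loaded with calcium dye 1 h at 37 C. Agonist mode: compounds added and intracellular calcium fluorescence recorded kinetically for 2 min at 1 sec intervals.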

Test [12] addresses Muscarinic acetylcholine receptor M1 (Homo sapiens) (UniProt P11229). In words: Cholinergic receptor muscarinic 1 (CHRM1) small molecule antagonists, cell-based qHTS assay (AID 1963588). Also: nearly all actives have a fitted effect of over 40% in size. Also: potency is read from the fitted curve at half-maximal effect. In a few lines:
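CHRM1-CHO calcium-flux assay, antagonist mode. Cells were seeded 18 h, dye-loaded 1 h at 37 C and given compound for 5 min at RT, then acetylcholine was added at 50nM. FDSS fluorescence was read 3 min; 15 concentrations, three runs.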

Test [13] has the same target. The test can be described thus: Cholinergic receptor muscarinic 1 (CHRM1) small molecule agonists, cell-based qHTS assay (AID 1963589). Also: nearly all actives have a fitted effect of over 35% in size. The method, boiled down: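 Measures agonist-induced intracellular calcium rise. Stable human CHRM1 CHO line, 1 h dye load at 37 C, compounds from DMSO, kinetic fluorescence read.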
Test [14] in a line: cAMP Responsive Elements (CRE) small molecule antagonists, cell-based qHTS assay (AID 1963591; active = well fitted inhibition curve with a large enough effect in the signal ratio in the repeat runs, not every such curve was filed as active; the % refers to the signal ratio). In a few lines: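 HEK293T cells carrying a CRE-driven beta-lactamase reporter receive compound and NKH477 (0.25 uM final) for 3 h. Fluorescence from LiveBLAzer B/G FRET substrate is read after 2 h at room temperature.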
In test [15] the target is Beta-2 adrenergic receptor (Homo sapiens) (UniProt P07550). The test can be described thus: Adrenergic beta2 receptor (ADRB2) small molecule antagonists, cell-based qHTS assay (AID 1963592). Also: series mostly up to about 92 µM; nearly all actives have a fitted effect of over 50% in size. In a few lines: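 Cells (CHO, stable ADRB2 overexpression) incubated 18-20hr at 37C; compounds added from DMSO; agonist mix (1nM isoproterenol, 100uM IBMX, 25uM Ro-20-1724) added; 0.5hr RT; d2-cAMP and anti-cAMP-cryptate added; 1hr RT; 665/615 nm read.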
Chain of Beta-2 adrenergic receptor (Homo sapiens) (P07550 whole entry, looked up): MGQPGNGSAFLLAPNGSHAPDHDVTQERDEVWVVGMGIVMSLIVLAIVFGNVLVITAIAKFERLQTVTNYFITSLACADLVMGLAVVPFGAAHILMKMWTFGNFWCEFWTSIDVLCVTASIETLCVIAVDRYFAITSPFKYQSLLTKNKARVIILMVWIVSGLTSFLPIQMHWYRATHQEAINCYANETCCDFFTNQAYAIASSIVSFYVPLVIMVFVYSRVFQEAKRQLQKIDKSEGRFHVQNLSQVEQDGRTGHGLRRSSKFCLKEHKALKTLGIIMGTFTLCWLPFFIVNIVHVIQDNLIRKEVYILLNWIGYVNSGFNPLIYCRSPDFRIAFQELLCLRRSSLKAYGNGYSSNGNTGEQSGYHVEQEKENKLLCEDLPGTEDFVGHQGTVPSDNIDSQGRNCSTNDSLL

Test [16] concerns the target D(2) dopamine receptor (Homo sapiens) (UniProt P14416). In words: Dopamine D2 receptor (DRD2) small molecule agonists, cell-based qHTS assay (AID 1963594). Also: nearly all actives have a fitted effect of over 35% in size. In a few lines: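 HEK293 cells stably expressing human DRD2, pre-treated with PDE inhibitor Ro20-1724 (0.1 mM final) and compound 10 min at room temperature, then stimulated with NKH477 (200nM […]) for 30 min. cAMP read by HTRF (665/620 nm).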

Test [17] shares this target. The test can be described thus: Dopamine D2 receptor (DRD2) small molecule antagonists, cell-based qHTS assay (AID 1963595; active = well fitted inhibition curve with a large enough effect in the signal ratio in the repeat runs, with a control signal flat; the % refers to the signal ratio). The method, boiled down: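 HTRF cAMP read-out at 665 and 620 nm emission (340 nm excitation). Antagonist mode: compounds were tested against 12 nM quinpirole in DRD2-HEK293 cells, with 200 nM NKH477 raising cAMP and 0.1 mM Ro20-1724 blocking its breakdown.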

A short description of test [18]: p53 small molecule agonists, cell-based qHTS assay with human liver microsomes: qHTS cell viability counter screen (AID 1963579). Also: nearly all actives have a fitted effect of over 45% in size. Also: potency is read from the fitted curve at half-maximal effect. The method, boiled down: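 p53RE-bla cells, 4,000/well, dosed 5 hours after plating, with human liver microsomes (0.5 mg/mL final) plus NADPH (0.5 mg/mL final), 16 hours at 37 C. Viability read as CellTiter-Glo luminescence after 30 min at room temperature.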

Test [19] addresses 5-hydroxytryptamine receptor 2A (Homo sapiens) (UniProt P28223). The test can be described thus: 5-hydroxytryptamine receptor 2A (HTR2A) small molecule antagonists, cell-based qHTS assay (AID 1963586). Also: nearly all actives have a fitted effect of over 45% in size. Also: potency is read from the fitted curve at half-maximal effect. In a few lines: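 Antagonist-mode intracellular calcium assay: DOI (4 nM) added after 5 min compound pre-incubation at room temperature to dye-loaded HTR2A-CHO cells. Fluorescence followed for 3 min, sampled every second.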

A short description of test [20]: cAMP Responsive Elements (CRE) small molecule agonists, cell-based qHTS assay (AID 1963590). The method, boiled down: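 A CRE-responsive beta-lactamase reporter in HEK 293T cells was used. Treatment ran 3 h at 37 C; detection used LiveBLAzer B/G FRET substrate for 2 h at room temperature.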

The structures appear in SMILES notation. A number with no mark means an inactive call. Results filed as inconclusive are left out. Activity calls are given as the source filed them. Unless noted, calls follow the shape of the full dose curve.

Consider 8 compounds from PubChem BioAssay (Tox21).

Chain of KiSS-1 receptor (Homo sapiens) (Q969F8 whole entry, looked up): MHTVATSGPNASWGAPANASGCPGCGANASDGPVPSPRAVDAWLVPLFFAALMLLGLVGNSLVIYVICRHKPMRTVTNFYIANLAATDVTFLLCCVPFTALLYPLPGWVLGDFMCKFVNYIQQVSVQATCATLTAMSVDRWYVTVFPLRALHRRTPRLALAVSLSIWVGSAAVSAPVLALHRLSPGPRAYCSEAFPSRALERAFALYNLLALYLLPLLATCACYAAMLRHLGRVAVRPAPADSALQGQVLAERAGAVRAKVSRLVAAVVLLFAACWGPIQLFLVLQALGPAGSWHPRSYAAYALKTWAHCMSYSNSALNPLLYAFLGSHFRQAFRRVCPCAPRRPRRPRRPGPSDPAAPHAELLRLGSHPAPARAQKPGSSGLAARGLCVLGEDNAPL
Chain of D(2) dopamine receptor (Homo sapiens) (P14416 whole entry, looked up): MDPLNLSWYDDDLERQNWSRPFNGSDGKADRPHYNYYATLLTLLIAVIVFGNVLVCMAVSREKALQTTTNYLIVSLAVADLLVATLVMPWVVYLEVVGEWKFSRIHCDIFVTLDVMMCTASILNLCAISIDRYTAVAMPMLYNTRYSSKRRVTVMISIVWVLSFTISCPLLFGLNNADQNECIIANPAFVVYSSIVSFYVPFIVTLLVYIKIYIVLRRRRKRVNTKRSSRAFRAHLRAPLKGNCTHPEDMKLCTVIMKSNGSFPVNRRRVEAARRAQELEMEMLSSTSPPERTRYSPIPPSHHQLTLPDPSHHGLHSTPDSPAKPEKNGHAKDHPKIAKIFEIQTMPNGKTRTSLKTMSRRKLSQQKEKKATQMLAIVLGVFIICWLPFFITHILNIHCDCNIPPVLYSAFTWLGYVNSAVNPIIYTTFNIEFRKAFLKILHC
Chain of Muscarinic acetylcholine receptor M1 (Homo sapiens) (P11229 whole entry, looked up): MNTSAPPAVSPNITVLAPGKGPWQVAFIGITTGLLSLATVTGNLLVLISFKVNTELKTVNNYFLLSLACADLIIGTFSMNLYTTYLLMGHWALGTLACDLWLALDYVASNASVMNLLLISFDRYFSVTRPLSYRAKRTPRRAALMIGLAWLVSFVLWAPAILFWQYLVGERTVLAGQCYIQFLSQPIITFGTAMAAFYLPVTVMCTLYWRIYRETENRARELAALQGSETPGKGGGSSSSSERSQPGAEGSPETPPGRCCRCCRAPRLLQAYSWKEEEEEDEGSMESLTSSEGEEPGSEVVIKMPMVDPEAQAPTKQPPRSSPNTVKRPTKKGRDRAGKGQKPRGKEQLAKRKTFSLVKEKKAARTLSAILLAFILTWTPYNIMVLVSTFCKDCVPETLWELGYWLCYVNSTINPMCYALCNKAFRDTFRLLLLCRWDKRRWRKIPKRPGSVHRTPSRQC
Chain of Gonadotropin-releasing hormone receptor (Homo sapiens) (P30968 whole entry, looked up): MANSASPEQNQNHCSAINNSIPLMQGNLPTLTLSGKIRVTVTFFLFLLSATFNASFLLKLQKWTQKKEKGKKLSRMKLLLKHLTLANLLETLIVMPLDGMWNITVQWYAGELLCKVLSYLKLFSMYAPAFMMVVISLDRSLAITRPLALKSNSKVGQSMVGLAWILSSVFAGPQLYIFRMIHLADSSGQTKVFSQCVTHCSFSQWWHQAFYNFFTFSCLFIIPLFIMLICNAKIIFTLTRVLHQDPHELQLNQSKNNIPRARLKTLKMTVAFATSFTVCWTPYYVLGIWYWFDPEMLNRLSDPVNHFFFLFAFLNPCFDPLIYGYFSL
Chain of 5-hydroxytryptamine receptor 2A (Homo sapiens) (P28223 whole entry, looked up): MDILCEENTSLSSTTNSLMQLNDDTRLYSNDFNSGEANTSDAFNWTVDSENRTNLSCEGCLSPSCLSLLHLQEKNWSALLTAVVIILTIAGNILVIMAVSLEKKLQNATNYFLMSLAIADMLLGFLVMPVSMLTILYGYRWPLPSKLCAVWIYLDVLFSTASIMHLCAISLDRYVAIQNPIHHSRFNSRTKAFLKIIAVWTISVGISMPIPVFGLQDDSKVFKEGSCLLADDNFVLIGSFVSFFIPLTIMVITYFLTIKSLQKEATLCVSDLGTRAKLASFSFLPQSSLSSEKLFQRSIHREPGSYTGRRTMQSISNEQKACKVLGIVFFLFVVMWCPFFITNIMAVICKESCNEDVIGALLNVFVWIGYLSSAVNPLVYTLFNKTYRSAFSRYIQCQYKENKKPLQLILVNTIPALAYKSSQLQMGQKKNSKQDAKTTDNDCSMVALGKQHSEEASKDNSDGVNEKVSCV

In the case of `CCN(CC)C(=O)Cl`, the Potency result in [1], in [2], in test [3], in [4], in test [5] and in test [6] was “inactive” each time. For the same compound, the Potency result in [7], in test [8], in [9], in test [10], in test [11] and in test [12] was “inactive” in each case. Moreover, the Potency result in test [13], in test [14], in test [15], in [16] and in [17] was “inactive” in each case.
With `C(COCC1CO1)OCC1CO1` (centres undefined), the Potency entry in test [1], in test [3], in test [4], in [5], in test [6] and in [7] was “inactive” throughout. Further, the Potency result in test [10], in test [19], in test [11], in test [12], in test [13] and in test [20] was “inactive” throughout. Further, the Potency entry in [14], in test [15], in test [16] and in test [17] was “inactive” in each case. For the same compound, the Potency in test [2] is 68.6 µM (active); in test [18] it was 32.4 µM (active).
On to `N#Cc1sc2c(=O)c3ccccc3c(=O)c=2sc1C#N`, for which the Potency in test [1] was 6.11 µM (active); in [2], 2.17 µM (active); in test [8] it was 16.2 µM (active); in test [9] it was 4.08 µM (active). Moreover, the Potency entry in test [3], in test [4], in [5], in test [6], in [7] and in test [11] was “inactive” in each case. The Potency entry in test [13], in test [15], in [16] and in test [17] was “inactive” throughout.
Consider `Oc1c(Br)c(Br)c(Br)c(Br)c1Br`, for which the Potency in [1] was 30.8 µM (active); in test [12], 30 µM (active). Besides, the Potency entry in test [2], in [3], in [4], in [5], in test [6] and in test [7] was “inactive” in each case. The Potency result in test [8], in test [10], in test [13], in [15], in test [16] and in [17] was “inactive” throughout.
As for `O=[N+]([O-])c1cc([N+](=O)[O-])c2ccccc2c1`, the Potency result in [1], in [3], in [4], in [5], in [6] and in test [7] was “inactive” each time. Moreover, the Potency result in test [10], in test [11], in test [15] and in [16] was “inactive” each time. Also, the Potency in test [2] was 17.2 µM (active).
Consider `CNC(C)Cc1ccc2c(c1)OCO2` (centres undefined), for which the Potency result in test [1], in [3], in test [4], in [5], in test [6] and in test [18] was “inactive” in each case. Besides, the Potency result in test [8], in test [9], in test [10], in test [12], in [13] and in test [20] was “inactive” in each case. Moreover, the Potency result in test [14], in test [16] and in test [17] was “inactive” in each case. Moreover, the Potency was 84.3 µM (active) in test [2], 1.03 µM (active) in test [19] and 0.602 µM (active) in [11].
For the compound `O=[Se]=O`, the Potency entry in [1], in [2], in [3], in [4], in test [5] and in test [6] was “inactive” throughout. Also, the Potency entry in [7], in [8], in test [19], in test [11], in test [12] and in test [13] was “inactive” each time. Further, the Potency result in test [14], in test [15], in [16] and in test [17] was “inactive” in each case.
Regarding `Cc1cc(C(C)(C)c2ccc(O)c(C)c2)ccc1O`, the Potency was 58.2 µM (active) in test [1], 35.7 µM (active) in [19] and 52.3 µM (active) in test [11]. In addition, the Potency result in test [2], in test [3], in [4], in test [5], in [6] and in test [7] was “inactive” throughout. The Potency entry in test [8], in test [9], in test [12], in [13], in test [15] and in test [16] was “inactive” in each case. The Potency entry in [17] was “inactive”.
